Assay results published in PubChem BioAssay (NCATS).
Inconclusive results are not listed. The source made the active and inactive calls. Calls come from the whole dose curve; as a rule, active = well fitted cell-killing curve with a large enough effect; inconclusive = small, poorly fitted or top-dose-only effect, or effect the other way; inactive = no such curve, though single readings can be large or run the other way.

assay: Quantitative High-Throughput drug screen in 47 multiple myeloma cell lines against the NCATS MIPE library collection: SKMM1_PLB cell viability assay (AID 1919863); details: SKMM1 myeloma viability, CellTiter-Glo ATP, 48 h; viability: active compounds read low; note: nearly all actives have a fitted effect of over 35% in size; for viability: series mostly up to about 46 µM
Description: PI: Beverly A. Mock Ph.D.
Laboratory of Cancer Biology and Genetics,
Center for Cancer Research, National Cancer Institute,
National Institute of Health, Bethesda, Maryland
Drug resistance and disease progression are common in multiple myeloma (MM) patients, underscoring the need for new therapeutic combinations. […] We hypothesized that effective combinations would reduce MYC expression and enhance p16 activity. […] These preclinical data identify potentially useful drug combinations for evaluation in drug-resistant MM and reveal potential mechanisms of combined drug sensitivity.
Described herein is the primary MIPE qHTS used to cherrypick compounds. Validated compounds were then further tested for potential synergistic activiy.
[1] Peat TJ, Gaikwad SM, Dubois W, Gyabaah-Kessie N, Zhang S, Gorjifard S, Phyo Z, Andres M, Hughitt VK, Simpson RM, Miller MA, Girvin AT, Taylor A, Williams D, D'Antonio N, Zhang Y, Rajagopalan A, Flietner E, Wilson K, Zhang X, Shinn P, Klumpp-Thomas C, McKnight C, Itkin Z, Chen L, Kazandijian D, Zhang J, Michalowski AM, Simmons JK, Keats J, Thomas CJ, Mock BA. Drug combinations identified by high-throughput screening promote cell cycle transition and upregulate Smad pathways in myeloma. Cancer Lett. 2023 Aug 1;568:216284. doi: 10.1016/j.canlet.2023.216284. Epub 2023 Jun 24. PMID: 37356470; PMCID: PMC10408729.
SEQUENCE No. (e.g., 1, 2, 3, etc.); […] (e.g., Cells, Incubation, Reagent, etc.); VALUE and DESCRIPTION.
1; Cells; 5 uL; white, solid bottom 1536-well Greiner assay plate.
2; Compounds; 23 nL; Kalypsis pin tool (Wako USA) equipped with a 1536-well pin head to transfer to the assay plates.
3; Incubation; 48 hours; 37C incubation.
4; Reagent;5uL; CellTiter Glo (Promega).
5; Detector; 425V; Luminescence; Viewlux PerkinElmer.
NOTES (numbers refer to Sequence numbers above)
1. The cell-based screening methods employed in this study were like those previously published. Briefly, the corresponding myeloma cell lines were screened in 1,536-well plates with 500 cells, 5-uL per well for inhibition of cell viability (assessed by measuring ATP levels with CellTiterGlo).
2. NCATS MIPE 4.0 library of approved and investigational drugs were added using the Kalypsis pin tool. Wells treated with DMSO only for 100% viability and media only for 0% viability were used as controls.
3. The assay plates were covered and incubated for 48 hours in a 37C, 5% CO2 incubator with controlled humidity.
4. After 48 hours, CellTilter-GloTM luminescent substrate mix (Promega) reagent was added to the assay plate and plates we incubated for 5 min at room temperature.
5. Signal was measured as median relative luminescence units on a ViewLux (PerkinElmer) multiplate reader.
[1] Heske CM, Davis MI, Baumgart JT, Wilson K, Gormally MV, Chen L, Zhang X, Ceribelli M, Duveau DY, Guha R, Ferrer M, Arnaldez FI, Ji J, Tran HL, Zhang Y, Mendoza A, Helman LJ, Thomas CJ. Matrix Screen Identifies Synergistic Combination of PARP Inhibitors and Nicotinamide Phosphoribosyltransferase (NAMPT) Inhibitors in Ewing Sarcoma. Clin Cancer Res. 2017 Dec 1;23(23):7301-7311. doi: 10.1158/1078-0432.CCR-17-1121. Epub 2017 Sep 12. PMID: 28899971; PMCID: PMC6636827.
Potency is the fitted concentration of half-maximal effect.

| SMILES | viability | Potency |
| --- | --- | --- |
| CCOC(=O)C=C[C@H](C[C@@H]1CCNC1=O)NC(=O)[C@@H](CC(=O)[C@@H](NC(=O)c1cc(C)on1)C(C)C)Cc1ccc(F)cc1 | 138% (inactive) | – |
| COc1ccc(C=Cc2cc(OC)c(OC)c(OC)c2)cc1NC(=O)[C@H](N)CO | – | 0.0059 µM (active) |
| CC(C)(C)[C@H](NC(=O)c1ccc(N)c(Cl)c1)C(=O)N1CCC[C@@H]1C(=O)N[C@H](C#N)CC(=O)O | 125% (inactive) | – |
| C=C1C[C@@]2(O)O[C@@]3(C[C@H]2C(C)C)[C@H](C)CC[C@H]13 | 114% (inactive) | – |
| O=C(NCc1ccccc1)[C@H](Cc1ccccc1)NC(=O)[C@@H]1O[C@@H]1C(=O)NCCc1ccc(O)cc1 | 128% (inactive) | – |
| COc1cc([C@@H]2c3cc4c(cc3[C@H](O)[C@H]3COC(=O)[C@@H]23)OCO4)cc(OC)c1OC | – | 0.059 µM (active) |
| COc1ccc(CCC(=O)c2c(O)cc(O[C@@H]3O[C@H](CO)[C@@H](O)[C@H](O)[C@@H]3O[C@@H]3O[C@@H](C)[C@H](O)[C@@H](O)[C@@H]3O)cc2O)cc1O | 101% (inactive) | – |
| COc1cccc2c1C(=O)c1c(O)c3c(c(O)c1C2=O)C[C@@](O)(C(=O)CO)C[C@@H]3O[C@H]1C[C@H](N)[C@H](OC2CCCCO2)[C@H](C)O1 (stereo not given in full) | – | 2.64 µM (active) |
| CN(C)CC(=O)N1CCC(c2ccc(NC(=O)c3ncc(C#N)[nH]3)c(C3=CCCCC3)c2)CC1 | 127% (inactive) | – |
| CC(C)(C)c1nc2c3cc[nH]c(=O)c3c3cc(F)ccc3c2[nH]1 | – | 0.935 µM (active) |
| CC(C=CC=C(C)C=CC1=C(C)CCCC1(C)C)=CC=CC=C(C)C=CC=C(C)C=CC1=C(C)CCCC1(C)C | 107% (inactive) | – |
| CC(C=CC1=C(C)CCCC1(C)C)=CC=CC(C)=CC(=O)Nc1ccc(O)cc1 | – | 19.1 µM (active) |
| CC(=O)OCC(=O)[C@@]1(O)CC[C@H]2[C@@H]3CCC4=CC(=O)CC[C@]4(C)[C@@H]3C(=O)C[C@@]21C | 120% (inactive) | – |
| N#Cc1c(C2CCNCC2)cc(-c2c(O)cccc2OCC2CC2)nc1N | – | 18.7 µM (active) |
| CC(=O)O[C@H]1C[C@@H]2CC[C@H]3[C@H]4C[C@H]([N+]5(C)CCCCC5)[C@@H](OC(C)=O)[C@@]4(C)CC[C@@H]3[C@@]2(C)C[C@H]1N1CCCCC1 | 143% (inactive) | – |
| NC(=O)c1cccc(-c2cccc(OC(=O)NC3CCCCC3)c2)c1 | 110% (inactive) | – |
| CC(C)Oc1ccc(C(=O)N[C@H](CNC(=O)CN(C)C)Cc2ccc(-c3cn4cccc([C@H](C)O)c4n3)cc2)cc1Cl | – | 0.296 µM (active) |
| OCc1ccccc1O[C@@H]1O[C@H](CO)[C@H](O)[C@H](O)[C@H]1O | 130% (inactive) | – |
| COc1cc(O)c2c(c1)C1OC1C[C@H](O)[C@H](O)C(=O)C=CC[C@H](C)OC2=O (stereo not given in full) | – | 4.69 µM (active) |
| CCc1cnn2c(NCc3ccc[n+]([O-])c3)cc(N3CCCC[C@@H]3CCO)nc12 | – | 0.0332 µM (active) |

| SMILES | viability | Potency |
| --- | --- | --- |
| C=CC(=O)Nc1ccc2ncnc(Nc3ccc(OCc4cccc(F)c4)c(Cl)c3)c2c1 | – | 6.62 µM (active) |
| CC[C@@]1([C@@H]2O[C@@H]([C@H]3O[C@@](O)(CO)[C@H](C)C[C@H]3C)C[C@H]2C)CC[C@H]([C@]2(C)CC[C@]3(C[C@H](O)[C@@H](C)[C@@H]([C@@H](C)[C@@H](OC)[C@H](C)C(=O)O)O3)O2)O1 | – | 0.323 µM (active) |
| Cc1cnn(C)c1C(=O)Nc1cc(Nc2ccc3c(C=Cc4ccccn4)n[nH]c3c2)ccc1F | – | 20.9 µM (active) |
| COc1ccc(S(=O)(=O)Nc2cc(-c3c(O)ccc4ccccc34)c(O)c3ccccc23)cc1 | – | 20.9 µM (active) |
| CC(C)[C@H](CO)Nc1nc(Nc2cccc(Cl)c2)c2ncn(C(C)C)c2n1 | – | 20.9 µM (active) |
| CC(C)N1[N]C(=C2C=c3cc(O)ccc3=N2)c2c(N)ncnc21 | – | 0.118 µM (active) |
| Cn1cc(-c2ccc3ncc(Cc4ccc5ncccc5c4)n3n2)cn1 | – | 2.09 µM (active) |
| Nc1ccc(C(=O)Nc2cccc(-c3nc(N4CCOCC4)c4oc5ncccc5c4n3)c2)cn1 | – | 23.5 µM (active) |
| CN(C)CCN1C(=O)c2cccc3cc(N)cc(c23)C1=O | – | 18.7 µM (active) |
| C[C@@H](Oc1ccc2[nH]nc(C=Cc3cnn(CCO)c3)c2c1)c1c(Cl)cncc1Cl | – | 26.4 µM (active) |
| CC(=O)SCC(Cc1ccccc1)C(=O)NCC(=O)OCc1ccccc1 (stereo not given) | – | 10.5 µM (active) |
| CC(C)C[C@H](NC(=O)[C@@H](NC(=O)c1cccc(-c2ccccc2)n1)[C@@H](C)O)B(O)O | – | 0.0743 µM (active) |
| CC1(C)[C@H](O[C@H]2O[C@H](C(=O)O)[C@@H](O)[C@H](O)[C@H]2O[C@@H]2O[C@H](C(=O)O)[C@@H](O)[C@H](O)[C@H]2O)CC[C@@]2(C)[C@H]1CC[C@]1(C)[C@H]2C(=O)C=C2[C@H]3C[C@@](C)(C(=O)O)CC[C@]3(C)CC[C@]21C | 142% (inactive) | – |
| CC(C)n1cnc2c(NCCc3ccc(O)cc3)nc(-c3csc4ccccc34)nc21 | – | 20.9 µM (active) |
| O=C(O)C[C@H](O)C[C@H](O)C=Cc1c(C2CC2)nc2ccccc2c1-c1ccc(F)cc1 | – | 11.8 µM (active) |
| CNC(=O)c1cccc(-c2ccc3c(N4CCOC[C@H]4C)nc(N4CCOC[C@H]4C)nc3n2)c1 | – | 0.0662 µM (active) |
| O=C(C=Cc1ccc(CN(CCO)CCc2c[nH]c3ccccc23)cc1)NO | – | 0.187 µM (active) |
| O=C(O)CCCCC(CCSCc1ccccc1)SCc1ccccc1 (stereo not given) | 120% (inactive) | – |
| COC1=C2C[C@@H](C)C[C@H](OC)[C@@H](O)[C@@H](C)C=C(C)[C@H](OC(N)=O)[C@@H](OC)C=CC=C(C)C(=O)NC(=CC1=O)C2=O | – | 2.09 µM (active) |
| CC(=O)N[C@@H]1[C@H](O[C@@H]2c3ccc(c(Cl)c3)Oc3cc4cc(c3O[C@H]3O[C@H](CO)[C@@H](O)[C@H](O)[C@H]3NC(=O)CCCCCCCC(C)C)Oc3ccc(cc3Cl)C[C@H]3NC(=O)[C@H](N)c5ccc(O)c(c5)Oc5cc(O)cc(c5)[C@H](NC3=O)C(=O)N[C@H]4C(=O)N[C@H]3C(=O)N[C@@H]2C(=O)N[C@@H](C(=O)O)c2cc(O)cc(O[C@H]4O[C@H](CO)[C@@H](O)[C@H](O)[C@H]4O)c2-c2cc3ccc2O)O[C@H](CO)[C@@H](O)[C@@H]1O | 107% (inactive) | – |
